Pol kappa inh = qHTS for Inhibitors of Polymerase Kappa. purified Pol kappa, fluorescent DNA synthesis assay, 10 min. Potency, µM (doses to about 107 µM), for the others: top-dose activity, negative = inhibition, hits mostly inhibitors. 0.53% of 400,000 active; further: on the % scale 0 is the no-effect control and ±100 the full control effect
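Enzyme at 10 nM met test compounds for 15 min at room temperature. Substrate addition (50 nM final) began the reaction, which was monitored by fluorescence at 0 and 10 min.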
APEX1 inh = qHTS Assay for Inhibitors of the Human Apurinic/apyrimidinic Endonuclease 1 (APE1); 0.35% of 350,000 active; Potency, µM (highest dose often 65.8 µM), without a hit: top-dose activity change, negative = inhibition, actives largely listed as inhibitors; recombinant APE1, TAMRA/BHQ-2 abasic DNA cleavage fluorescence;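 further: plate controls were vehicle for no effect and reference inhibitor for full effect; nearly all actives have a fitted effect of over 55% in size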
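Readout is kinetic fluorescence (ex 525, em 598 nm) from cleavage of 50 nM TAMRA/BHQ-2 THF abasic duplex by 0.75 nM APE1, compound added 15 min beforehand at RT.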
GLS inh = qHTS for Inhibitors of Glutaminase (GLS); Glutaminase kidney isoform, mitochondrial (Homo sapiens), O94925; GLS enzymatic activity, qHTS titration; Potency, µM (titrated, usually from 45.5 µM), for inactives: top-dose activity change, negative = inhibition, most hits filed as inhibitors; 0.21% of 410,000 active; AID 624170, 2012; further: on the % scale 0 is the no-effect control and ±100 the full control effect
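Assay buffer: 45 mM KH2PO4 pH 8.2, 0.02% Tween-20. hKGA acts on L-glutamine (1 mM solution added); product glutamate is reported by an oxidase/peroxidase Amplex Red coupling, with fluorescence taken at baseline and 30 min.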
Pol beta inh = qHTS Assay for Inhibitors of DNA Polymerase Beta; P06746; Pol beta primer extension/strand displacement, fluorescence kinetic; Potency, µM (top dose mostly 114 µM), without a hit: top-dose activity change, negative = inhibition, usual class: inhibitors; 1.3% of 340,000 active; further: on the % scale 0 is the no-effect control and ±100 the full control effect
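Enzyme-only controls used 10 nM Pol beta; buffer lacking enzyme served as negative control. Compound preincubated 15 min, then 50 nM substrate added; 0 and 10 min reads at room temperature.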
Pol eta inh = qHTS for Inhibitors of Polymerase Eta. DNA polymerase eta (Homo sapiens), Q9Y253. Potency, µM (top dose mostly 114 µM), without a hit: at the top dose activity change, negative = inhibition, usual class: inhibitors. AID 588591, 2011. recombinant Pol eta, fluorescent DNA replication assay. 1.2% of 390,000 active; further: on the % scale 0 is the no-effect control and ±100 the full control effect
Target sequence (Q9Y253 whole entry, looked up): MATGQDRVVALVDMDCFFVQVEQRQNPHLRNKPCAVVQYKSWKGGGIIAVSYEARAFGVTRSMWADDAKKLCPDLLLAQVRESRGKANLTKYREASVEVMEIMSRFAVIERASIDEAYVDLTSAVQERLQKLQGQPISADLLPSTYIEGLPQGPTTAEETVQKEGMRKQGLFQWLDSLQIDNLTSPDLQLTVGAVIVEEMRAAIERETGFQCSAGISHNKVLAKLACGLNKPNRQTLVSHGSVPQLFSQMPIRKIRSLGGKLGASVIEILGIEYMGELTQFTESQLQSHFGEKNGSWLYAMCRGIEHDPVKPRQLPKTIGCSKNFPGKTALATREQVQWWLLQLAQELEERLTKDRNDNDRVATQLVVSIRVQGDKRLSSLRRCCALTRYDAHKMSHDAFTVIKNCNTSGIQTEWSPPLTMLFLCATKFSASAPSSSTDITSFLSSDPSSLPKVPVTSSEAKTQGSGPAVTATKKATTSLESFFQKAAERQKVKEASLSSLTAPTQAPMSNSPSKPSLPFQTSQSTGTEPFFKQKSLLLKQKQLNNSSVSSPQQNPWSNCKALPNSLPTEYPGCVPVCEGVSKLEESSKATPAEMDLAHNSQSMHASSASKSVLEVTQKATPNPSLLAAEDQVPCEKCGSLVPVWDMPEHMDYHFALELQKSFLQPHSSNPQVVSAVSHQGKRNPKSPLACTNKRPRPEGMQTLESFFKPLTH
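Fluorescent replication assay: 50 nM final substrate added after a 15 min room-temperature compound preincubation with 10 nM enzyme. Signal taken at 0 min and again at 10 min.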
Pol iota inh = qHTS for Inhibitors of Polymerase Iota; Pol iota fluorescent replication assay, 10 min; AID 588590, 2011; Potency, µM (highest dose often 115 µM), for inactives: at the top dose activity, negative = inhibition, actives largely listed as inhibitors; 1% of 390,000 active
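Pol iota at 10 nM preincubated 15 min with compounds at room temperature; reaction started with fluorescent substrate, 50 nM final. Fluorescence read kinetically at 0 and 10 min; buffer-only wells as negative control.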
Active calls of the source: *; u = inconclusive; x = no result shown; ! = a repeat was not active; [ ] = another dose, or the depositor's remark. An excerpt weighted towards active compounds, which were near 2.4% of everything screened. The call rests on the fitted dose curve; in most records, active means well fitted curve in the direction sought with a large enough effect; inconclusive means small, poorly fitted or top-dose-only effect, or another doubt; inactive means no such curve, though single readings can be large; an effect the other way counts as inactive or inconclusive. Potency means the concentration at half of the fitted maximal effect.

SMILES	Pol kappa inh	APEX1 inh	GLS inh	Pol beta inh	Pol eta inh	Pol iota inh
COc1cc(/C=C/C(=O)OCC(=O)Nc2cc(C)c(C)cc2[N+](=O)[O-])ccc1O	-21%	u	6%	u	-2%	-21%
Cc1cc(C)n2nc(SCc3ccc(C#N)cc3)nc2n1	-9%	21%	1%	32%	1%	138%
Cc1ccc2nc3c(cc(S(=O)(=O)c4ccccc4)c(=N)n3Cc3ccco3)c(=O)n2c1	-9%	-3%	11%	7.9µM*	0%	-9%
Cc1ccc(OCC(=O)Nc2ccccc2C(=O)OCc2cc(=O)n3ccsc3n2)cc1	-14%[60.1 µM]	x	-4%	2.8µM*	u	-18%
N#C/C(=C(/O)CN1CCOCC1)c1nc(-c2ccccc2)cs1	-4%	8%	77%	0%	-1%	u
Cc1onc(C(=O)Nc2sc3c(c2C(N)=O)CCCC3)c1[N+](=O)[O-]	0%	u	10%	17%	-6%	u
O=C(O)c1ccccc1-c1ccc(/C=C2\SC(=O)N(c3ccccc3)C2=O)o1	-24%	-3%	-7%	u	u	u
CCc1ccc(/C=C2/SC(=S)N(CCCC(=O)Nc3ccccc3C(=O)O)C2=O)cc1	-28%	23%	19%	50%	79µM*	-12%
O=c1oc2ccccc2c2c1C1O[C@](c3ccsc3)(Cc3ccccc31)O2	x	-35%[12.4 µM]	x	11µM*	x	x
COc1cc(/C=C/C(=O)OCC(=O)N2CCCc3ccccc32)ccc1O	-10%	-1%	10µM*	x	0%	49%
O=C(NCc1ccccc1)c1ccc(CS(=O)(=O)c2ccc(Br)cc2)o1	-1%	28%	-4%	6%	-13%	62%
CCNc1nc(Cl)nc(-c2cn(-c3ccccc3)c3ccccc23)n1	-8%	u	-13%	79µM*	3%	-18%
N#C/C(=C\c1ccc(-c2ccccc2C(=O)O)o1)c1nc2ccccc2[nH]1	-23%	5%	-21%	-21%	u	36%
Cc1cc(C)c2nc(N3C(=O)C(O)=C(C(=O)c4ccco4)C3c3ccco3)sc2c1 (stereo unspecified)	-21%	17%[12.4 µM]	u	40µM*	u	35µM*
CCc1ccc(N=C2NC(=O)/C(=C/c3ccc(OCC(=O)O)c(OC)c3)S2)cc1	-25%	u	18%	20µM*	13%	u
Nc1nc(=S)[nH]c(N)c1N	-1%	x	x	x	x	14%
COC1=CC(=O)C(O)=C(CCCCCCC/C=C/CCCCCCCC2=C(O)C(=O)C=C(OC)C2=O)C1=O	20µM*	x	13%	x	3.5µM*	7.9µM*
O=C(O)CN1C(=O)/C(=C\c2ccccc2OCc2ccc(Cl)cc2)SC1=S	-20%	-7%	15%	u	79µM*	45%
O=C(O)c1cccc2c1-c1ccc(Cl)cc1C2=O	-18%	x	2%	x	-8%	16%
CC1=C(C)CS(=O)N(S(=O)(=O)c2ccccc2)C1 (stereo unspecified)	-11%	3%	2%	7%	-9%	u
CCN(CC)C(=O)CC(c1ccc(OC)cc1)c1c(OC)cc(OC)c2ccc(=O)oc12 (stereo unspecified)	u	u	-9%	u	u	79µM*
Oc1ccc(-c2n[nH]c(=S)n2-c2ccc3c(c2)OCCO3)cc1	-2%[60.1 µM]	-1%	2%	29%	11%	-4%
COc1ccc(NC(=O)CC2C(=O)N(c3ccc(C)cc3)C(=O)N2C2CCCCC2)cc1 (stereo unspecified)	-4%	x	1%	22%	-11%	17%
Cc1cc(=O)nc2c3ccccc3n(CC(=O)NC3CCCCC3)n12	-12%	28%	2%	18%	-6%	-26%
Cc1ccc(S(=O)(=O)N(CC(=O)NCCSc2ccc(Cl)cc2)c2cccc(Cl)c2)cc1	8%	x	-4%	-1%	-16%	-7%
SMILES	Pol kappa inh	APEX1 inh	GLS inh	Pol beta inh	Pol eta inh	Pol iota inh
O=C(COc1ccc(Cl)cc1)NCc1nnc(SCC(=O)c2ccccc2)o1	-6%	-10%	9%	-21%	-7%	14%
CCCCCC#CCC#CCC#CCC#CCCCC(=O)O	10µM*!	2µM*!	x	1.1µM*	x	x
CCN(CC)C(=O)/C(C#N)=C/c1cc(O)c(O)c([N+](=O)[O-])c1	6.7µM*	x	37%	x	x	x
O=C(O)C(Cc1ccccc1)N1C(=O)/C(=C/c2cccc3ccccc23)SC1=S (stereo unspecified)	x	-3%	x	32µM*	x	x
COCc1cc(C)nc(OCC(=O)N/N=C/c2ccc(-c3cccc([N+](=O)[O-])c3)o2)c1C#N	x	-1%	x	4%	x	x
Cn1cc(-c2nc3cnc(N4CCNCC4)nc3n(-c3ccccc3)c2=O)c2ccccc21	-2%[60.1 µM]	0%	x	x	x	x
O=C(CSc1ccc(-c2ccco2)nn1)c1ccccc1	u	0%	4%	11µM*	-9%	50µM*
Cc1cccc(Cn2nc(C)cc2NC(=O)Cn2cc([N+](=O)[O-])cn2)c1	6%	0%	1%	20%	-18%	27%
O=C(CSc1oc(-c2ccco2)nc1S(=O)(=O)c1ccc(Br)cc1)c1ccc(Cl)cc1	u	x	7%	12%	-3%	89µM*
Cc1cc(=O)n(C2CCS(=O)(=O)C2)[nH]1 (stereo unspecified)	-14%	4%	17%	-6%	-8%	4.5µM*
CCC(C)(C)n1nnnc1C(C(C)C)N1CCN(C(=O)c2ccco2)CC1 (stereo unspecified)	5%	42%	-2%	25%	-19%	57%
CNc1ccc(S(=O)(=O)NC)cc1[N+](=O)[O-]	-10%	6%	-1%	-10%	-10%	-11%
Oc1nc(Nc2ccc(Cl)cc2Cl)sc1/C=C1\C=Nc2ccccc21	-26%	-3%	16%	u	14µM*	u
O=c1ccc2ccc(O)cc2o1	15%	-3%	44%	x	-11%	17%

High-throughput results: PubChem BioAssay, National Center for Advancing Translational Sciences (NCATS)
